Assay outcomes (PubChem BioAssay)
ZTA counter: ZTA (EBV) inhibition in EBNA-1 counter-screen. P03206. ZTA-DNA binding, fluorescence polarization. inhibition, % at 11 µM. 0.15% of 320,000 active. AID 2234; in the data active means inhibition above about 33%
PAD4 inh: inhibitors of human PAD4. Q9UM07. recombinant PAD4, RCA probe fluorescence polarization. 0.41% of 330,000 active. inhibition, % at 6.36 µM;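 active means percent inhibition above a cutoff equal to the mean of all tested compounds plus 3 SD, cut at about 15% in these data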;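 further: 0% = PAD4 with RCA probe and DMSO and 100% = probe without PAD4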
GSTO1 counter: counter-screen for RBBP9 inhibitors: inhibitors of human GSTO1. P78417. recombinant GSTO1, activity-based probe fluorescence polarization. inhibition, % at 5.96 µM. 1.1% of 300,000 active. AID 1974;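 active means inhibition above the campaign mean inhibition plus 3 SD, cut at about 35% in these data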;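 further: 0% = GSTO1-1 with DMSO and 100% = wells lacking GSTO1-1 enzyme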
Target sequence (P78417 whole entry, looked up): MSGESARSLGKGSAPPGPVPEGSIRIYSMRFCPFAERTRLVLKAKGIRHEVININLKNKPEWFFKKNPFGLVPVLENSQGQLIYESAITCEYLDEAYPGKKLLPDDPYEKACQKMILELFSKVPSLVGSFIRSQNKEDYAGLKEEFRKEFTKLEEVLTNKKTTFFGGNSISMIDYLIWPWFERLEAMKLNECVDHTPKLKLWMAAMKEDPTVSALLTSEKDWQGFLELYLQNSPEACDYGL
LYPLA2 inh: blocks human lysophospholipase 2, a PME1 counter-screen; O95372; recombinant LYPLA2, FP-Rh probe fluorescence polarization; inhibition, % at 5.9 µM; 0.38% of 320,000 active; AID 2177;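 active means inhibition above the screen-wide mean plus 3 SD, limit set per campaign, cut at about 26% in these data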;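 further: 0% = LYPLA2 with DMSO and 100% = wells lacking LYPLA2 enzyme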
EBNA-1 inhibitor: blocks EBNA-1 binding to DNA. inhibition, % at 14.8 µM. 0.34% of 300,000 active. AID 1950. EBNA-1 DNA binding, fluorescence polarization; in the data active means inhibition above about 28%
LYPLA1 inh: blocks human lysophospholipase 1, a PME1 counter-screen; recombinant LYPLA1, FP-Rh probe fluorescence polarization; inhibition, % at 5.9 µM; 0.16% of 320,000 active; O75608;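 active means inhibition above the mean of all tested compounds plus 3 SD, set per campaign, cut at about 14% in these data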;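 further: inhibitors block serine hydrolase probe labeling of LYPLA1 so polarization falls; 0% = enzyme with DMSO and 100% = wells lacking LYPLA1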
Target sequence (O75608 whole entry, looked up): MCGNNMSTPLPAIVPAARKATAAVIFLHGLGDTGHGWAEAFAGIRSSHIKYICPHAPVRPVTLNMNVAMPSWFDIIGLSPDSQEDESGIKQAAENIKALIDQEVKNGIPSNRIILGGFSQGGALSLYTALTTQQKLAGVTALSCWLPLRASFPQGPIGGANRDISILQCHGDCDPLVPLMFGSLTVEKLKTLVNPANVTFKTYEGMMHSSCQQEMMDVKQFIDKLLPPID
Zta DNA confirm: confirmation of Epstein-Barr virus ZTA DNA binding inhibitors | inhibition, % at 11.1 µM | shares compounds with ZTA counter | AID 2361 | 30% of 320 active | Zta-ZRE DNA binding, fluorescence polarization;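 active means mean inhibition across triplicate runs above the hit threshold derived for the original primary screen, cut at about 33% in these data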;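 further: 0% = Zta with DMSO and 100% = wells lacking Zta protein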
EBNA1 counter: blocks EBNA-1 DNA binding in ZTA counter-screen | shares compounds with ZTA counter | fluorescence polarization | inhibition, % at 14.8 µM | 320 tested, under 10 active | AID 2362; call rule not given here
The depositor's hits bear a star; · = no result given. Compounds with a hit are over-represented: about 1.7% of the library has one in this group of screens.

SMILES | ZTA counter | PAD4 inh | GSTO1 counter | LYPLA2 inh | EBNA-1 inhibitor | LYPLA1 inh | Zta DNA confirm | EBNA1 counter
C#CCOCCOCCOCCNc1nc(N2CCN(C(=O)CCCCCCCCCCNC(=O)Cn3cc(CCCCCN)nn3)CC2)nc(N2CCN(C(=O)CCCCCCCCCCNC(=O)Cn3cc(CCCCCN)nn3)CC2)n1 | 49* | 1 | 1 | 11 | 0 | 5 | 38* | -7
CC(C)=CCc1c2c(c3occ(-c4ccc(O)cc4)c(=O)c3c1O)C=CC(C)(C)O2 | 35* | 1 | 21 | -22 | 2 | -13 | 9 | 2
COc1cccc(C(=O)N2CCC(CCC(=O)Nc3cccc(C)c3)CC2)c1 | -1 | 4 | 5 | 4 | 2 | 1 | · | ·
COc1ccc(NS(=O)(=O)c2cccc(C(=O)NNC(=O)c3ccc(C)o3)c2)cc1 | 4 | -8 | · | 0 | · | -4 | · | ·
O=C(CN1C(=O)NC2(CCc3ccccc32)C1=O)NCCc1ccccc1 (stereo not drawn) | -12 | 0 | · | -1 | · | 0 | · | ·
COc1cc(C#Cc2c(-c3cncn3C)n(C)c3ccc(-c4ccc(OC)c(OC)c4)cc23)cc(OC)c1 | 38* | 2 | · | 2 | · | 1 | 36* | 7
O=C(CSc1nnc(-c2cccc(Br)c2)o1)N1CCOCC1 | -19 | 2 | -2 | 2 | -10 | 4 | · | ·
O=C1CC(=O)N(Cc2ccco2)C(=S)N1 | 55* | -19 | -48 | -23 | 6 | -13 | -3 | -6
O=C(O)CCn1cc(/C=C/C(=O)c2ccc(Cl)cc2)c(-c2ccc(Br)cc2)n1 | 45* | 1 | -18 | -6 | 11 | -7 | 31 | -4
NC(=O)c1ccc(-c2nnn(CC(=O)N(C3CCCC3)C3CCS(=O)(=O)C3)n2)cc1 (stereo not drawn) | -9 | -3 | · | 2 | · | 1 | · | ·
Cc1ccc(S(=O)(=O)/N=C2/NC(=O)/C(=C/c3cc([N+](=O)[O-])ccc3O)S2)cc1 | 34* | 1 | -111 | 1 | -7 | 0 | 41* | -1
Nc1ccc(S(=O)(=O)c2ccc(Cl)cc2)cc1 | 20 | 2 | -3 | 1 | -2 | -1 | · | ·
CCCCc1ccc(NC(=O)OC)cc1 | 166* | -1 | 1 | -1 | 2 | -3 | 0 | 3
CC1CCN(C(=O)COC(=O)c2n[nH]c(=O)c3ccccc23)CC1 | 36* | 1 | · | -2 | · | -1 | -1 | -7
N#Cc1nc(/C=C/c2ccccc2)oc1NCCCN1CCOCC1 | 33* | -1 | 0 | 8 | 4 | 3 | 3 | 0
CC(C)(C)c1ccc(C(=O)N2CCCN(c3ccc([N+](=O)[O-])cn3)CC2)cc1 | -10 | 1 | -7 | 5 | -7 | 6 | · | ·
CC(=C\C(=O)O)/C(=C\c1cccc2ccccc12)C(=O)O | -13 | 3 | 5 | 1 | -1 | 1 | · | ·
O=C(CN1CCOCC1)Nc1nc(-c2ccccc2)cs1 | -4 | 2 | -5 | -2 | -10 | -2 | · | ·
CC(=O)c1sc(NC(=O)c2oc3ccc(F)cc3c2C)nc1C | 67* | 0 | · | -4 | · | -5 | 47* | 8
COc1ccccc1C(=O)NCCC(=O)N1CCN(C(C)=O)CC1 | -5 | -3 | -6 | 12 | -5 | 8 | · | ·
CC1(OC(=O)CCc2ccccc2)C(=O)C=C2C=C(c3ccc(C#N)cc3)N(Cc3ccccc3)C=C2C1=O (stereo not drawn) | -1 | -17 | 28 | -7 | -1 | -3 | · | ·
O=C(Nc1ccc(-c2nc3ccc(NC(=O)c4cccs4)cc3[nH]2)cc1)c1cccs1 | 55* | -6 | 4 | -5 | -12 | -2 | 43* | 4
O=C(COC(=O)c1ccccc1F)Nc1cccnc1Cl | -7 | -2 | -8 | 3 | -8 | 0 | · | ·
